From PubChem BioAssay AID2283221 (EPA ToxCast) come the findings set out here.

The structures appear in SMILES notation. Results filed as inconclusive are left out. Calls of active or inactive are those of the source. Rule for the calls: active = hit-call score of the fitted dose curve at least 0.9, where 1 is the maximum; inconclusive = response in the unintended direction; inactive = score below 0.9.

One may read the AC50 as the concentration giving half of the maximal activity seen.

For the assay, the target named is human Spleen Associated Tyrosine Kinase (Syk), SYK (gene 6850) (UniProt P43405). Put plainly: NVS_ENZ_hSyk: NovaScreen (NVS) Enzymatic Assay for human Spleen Associated Tyrosine Kinase (Syk). The method, then: NVS_ENZ_hSyk is a biochemical, single-readout assay that uses extracted gene-proteins in a cell-free assay. Measurements were taken 1 hour after chemical dosing in a 96-well plate.NVS_ENZ_hSyk is one of one assay component(s) measured or calculated from the NVS_ENZ_hSyk assay. It is designed to make measurements of enzyme activity, a form of enzyme reporter, as detected with fluorescence intensity signals by Fluorescence and electrophoretic mobility shift technology.Data from the assay component NVS_ENZ_hSyk was analyzed into 1 assay endpoint. This assay endpoint, NVS_ENZ_hSyk, was analyzed in the positive analysis fitting direction relative to DMSO as the negative control and baseline of activity. Using a type of enzyme reporter, loss-of-signal activity can be used to understand changes in the enzymatic activity as they relate to the gene SYK. Furthermore, this assay endpoint can be referred to as a primary readout, because this assay has produced […] where this one serves a enzymatic activity function. To generalize the intended target to other relatable targets, this assay endpoint is annotated to the kinase intended target family, where the subfamily is non-receptor tyrosine kinase.
Binding assays used specific radioligands (tritiated, iodinated) with non-radioactive competitive displacement ligands in agonist or antagonist protocols (as indicated) and various reference compounds and inhibitors to titrate specific binding to receptors and transporters. Most enzyme assays (CYPs, kinases, phosphatases, proteases, HDACs) used recombinant protein and specific substrates (fluorescence mostly, some colorimetric and radioactive) and inhibitors, followed by a biochemical separation of substrate and product. All assays for the biochemical HTS were initially run in duplicate at a single concentration (10 uM for CYP450 assays and 25 uM for all others). Assay-chemical combinations meeting a pre-defined threshold (e.g., 30% inhibition and other criteria defined below) were then run in singleton concentration-response format with maximum concentration of 20 uM for CYPs and 50 uM for all others. Each assay was run with positive and negative controls, and concurrent controls on every plate. The follow-up (secondary) screen tested active chemical-pairs in concentration series, as well as a few additional assays not tested in the primary screen, some selected negative inactives, and several cases re-run in the concentration series for confirmatory purposes.
As to `O=C(O)C1(C(=O)Nc2ccc(Cl)cc2Cl)CC1`, the AC50 is 15.4 µM (active). On to `S=C(S)NCCNC(=S)S.[Mn+2].[S-]C([S-])=NCCN=C([S-])[S-].[Zn+2]`, for which the AC50 is 9.71 µM (active). `COP(N)(=O)SC` (configuration not stated): the molecule was called inactive.

Consider `CC[C@H](C)[C@H]1O[C@]2(C=C[C@@H]1C)C[C@@H]1C[C@@H](C/C=C(\C)[C@@H](O[C@H]3C[C@H](OC)[C@@H](O[C@H]4C[C@H](OC)[C@@H](NC)[C@H](C)O4)[C@H](C)O3)[C@@H](C)/C=C/C=C3\CO[C@@H]4[C@H](O)C(C)=C[C@@H](C(=O)O1)[C@]34O)O2`, for which the call was inactive. Consider `CCNc1nc(Cl)nc(NC(C)C)n1`, for which the call was inactive. Regarding `CCOCN(C(=O)CCl)c1c(C)cccc1CC`, the result was inactive. On to `CNc1cnn(-c2cccc(C(F)(F)F)c2)c(=O)c1Cl`, for which the molecule was classed as inactive.
